Measurements as given in PubChem BioAssay (Tox21).
Inconclusive results are not listed. The source made the active and inactive calls. Unless noted, calls follow the shape of the dose curve; as a rule, active = well fitted curve in the direction sought with a large enough effect in the repeat runs; inconclusive = weak or mixed curves; inactive = no such curve, though single readings can be large; an effect the other way counts as inactive or inconclusive.

How the values were obtained:
[1] = qHTS assay to identify small molecule antagonists of the TGF-beta/Smad signaling pathway - cell viability counter screen (AID 1346824); also: nearly all actives have a fitted effect of over 50% in size
Procedure, shortened: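 SBE-bla HEK 293T cells were plated overnight at 37 C, then given compounds in DMSO plus TGF-beta1 (added as 0.25 ng/mL solution) for 5 hr. After the bla read, CellTiter-Glo was added to the same wells and luminescence read after 30 min at room temperature.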

[2] = qHTS assay to identify small molecule agonists of the TGF-beta/Smad signaling pathway - cell viability counter screen (AID 1346829); also: top concentration of the series differs between compounds; nearly all actives have a fitted effect of over 45% in size
Procedure, shortened: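 In parallel with the Smad reporter read, viability of HEK 293T cells stably carrying SBE-bla is quantified by ATP luminescence following 5 hr compound treatment.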

[3] = qHTS assay to identify small molecule agonists of the TGF-beta/Smad signaling pathway (AID 1346859; active = well fitted activation curve with a large enough effect in the signal ratio in the repeat runs, not every such curve was filed as active; the % refers to the signal ratio; also: series mostly up to about 77 µM)
Procedure, shortened: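 Reporter line: HEK 293T with stably integrated SBE-controlled beta-lactamase. Compound exposure lasts 5 hr at 37 C and 5% CO2; substrate loading follows for 2 hr at room temperature, with emission read at 460 and 530 nm.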

[4] = biological target: Thyrotropin-releasing hormone receptor (Homo sapiens) (UniProt P34981); assay: qHTS assay to identify small molecule antagonists of the thyrotropin-releasing hormone receptor (TRHR) signaling pathway (AID 1346877; active = well fitted inhibition curve with a large enough effect in the repeat runs, not every such curve was filed as active; also: series mostly up to about 51 µM)
Thyrotropin-releasing hormone receptor (Homo sapiens), sequence (P34981 whole entry, looked up): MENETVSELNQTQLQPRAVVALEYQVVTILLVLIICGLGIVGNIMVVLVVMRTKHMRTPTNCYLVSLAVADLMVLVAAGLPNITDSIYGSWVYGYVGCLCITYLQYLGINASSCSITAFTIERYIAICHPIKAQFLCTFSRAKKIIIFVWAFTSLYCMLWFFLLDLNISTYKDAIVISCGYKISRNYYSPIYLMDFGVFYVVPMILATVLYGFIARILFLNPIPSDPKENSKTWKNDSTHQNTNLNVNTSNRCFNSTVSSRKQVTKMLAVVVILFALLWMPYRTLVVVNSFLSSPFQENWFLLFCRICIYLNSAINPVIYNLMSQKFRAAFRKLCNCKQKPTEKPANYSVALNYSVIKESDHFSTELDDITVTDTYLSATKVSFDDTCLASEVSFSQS
Procedure, shortened: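 Overnight-plated (18 h, 37 °C) HEK293 cells expressing TRHR were dye-loaded 2 h, treated with compound, then stimulated with TRH at 1 nM final. Fluorescence intensity was captured every second for 3 min.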

[5] = biological target: Thyrotropin-releasing hormone receptor (Homo sapiens) (UniProt P34981); assay: qHTS assay to identify small molecule agonists of the thyrotropin-releasing hormone receptor (TRHR) signaling pathway (AID 1346891; calls by dose curve;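 also: HEK293 cells expressing TRHR with calcium dye readout; series mostly up to about 58 µM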)
Procedure, shortened: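 Cells: TRHR-Hek293, seeded and incubated 18 h. Dye loading: 2 h at 37 °C. Compound added from DMSO stock by pin tool. Read-out: kinetic calcium fluorescence over 3 min.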

[6] = Human pregnane X receptor (PXR) small molecule agonists, qHTS cell viability counter screen (AID 1346977); also: nearly all actives have a fitted effect of over 50% in size
Procedure, shortened: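 Cytotoxicity counter screen run in the same wells as the PXR luciferase assay, using PXR-Luc HepG2 cells in charcoal-stripped serum medium. Viability: CellTiter-Fluor fluorescence after 24hr compound treatment.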

[7] = Caspase-3/7 induction in HepG2 cells by small molecules, qHTS assay (AID 1346978); also: nearly all actives have a fitted effect of over 15% in size
Procedure, shortened: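 Wild-type HepG2 cells (2,000/well) were settled 5 h at 37 C, 5% CO2, then exposed to compounds in DMSO for 17 h. Caspase-3/7 activity was read by luminescence 30 min after adding Caspase-Glo 3/7 reagent at room temperature.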

[8] = Caspase-3/7 induction in CHO-K1 cells by small molecules, qHTS cell viability counter screen (AID 1346979); also: nearly all actives have a fitted effect of over 35% in size
Procedure, shortened: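 Cytotoxicity counter screen run in parallel with the caspase-3/7 assay: CHO-K1 cells, 16hr compound treatment at 37C, then CellTiter-Fluor for 1hr before fluorescence reading.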

[9] = Caspase-3/7 induction in CHO-K1 cells by small molecules, qHTS assay (AID 1346980); also: nearly all actives have a fitted effect of over 15% in size
Procedure, shortened: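 Wild-type cells were seeded at 1,500 per well and settled 5 hr at 37 C, 5% CO2, then exposed to DMSO-dissolved compounds for 17 hr. Caspase-Glo 3/7 reagent was added, and luminescence was read after 30min at room temperature.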

[10] = Caspase-3/7 induction in HepG2 cells by small molecules, qHTS cell viability counter screen (AID 1346981); also: series mostly up to about 92 µM; nearly all actives have a fitted effect of over 30% in size
Procedure, shortened: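 Treatment of HepG2 cells with DMSO-delivered compounds ran 16 hr at 37 C following a 5-hr pre-incubation of 2,000 cells/well. CellTiter-Fluor fluorescence, read after 1 hr, served as the viability measure in a qHTS format.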
% is scaled to controls: 0 for no effect and ±100 for the full control effect.

CN1C[C@@H]2C[C@H]1CN2c1cc2c(cc1F)c(=O)c(C(=O)O)cn2C1CC1
inactive: viability change, negative = cytotoxic [1] 1.45% [at 15.8 µM] | activity change, negative = cytotoxicity [2] 2.12% [at 15.8 µM] | activation [3] 0.101% [at 15.8 µM] | activity, negative = inhibition [4] 1.83% [at 10.5 µM] | activation [5] -1.22% [at 11.8 µM] | activity change, negative = cytotoxicity [6] -0.63% [at 19 µM] | caspase activation [7] -0.0526% [at 19 µM] | activity change, negative = cytotoxicity [8] -0.0368% [at 19 µM] | caspase-3/7 activation [9] -1.08% [at 19 µM] | activity change, negative = cytotoxicity [10] -1.05% [at 19 µM]

OC[C@H]1O[C@@H](O[C@@H]2[C@@H](CO)O[C@](O)(CO)[C@H]2O)[C@H](O)[C@@H](O)[C@H]1O
inactive: outcome [1] | outcome [2] | outcome [3] | outcome [4] | outcome [5] | outcome [6] | outcome [7] | Potency [8] | outcome [9] | outcome [10]

Cc1ncc([N+](=O)[O-])n1CC(C)O (stereo not drawn)
inactive: outcome [1] | outcome [2] | outcome [3] | outcome [4] | outcome [5] | outcome [6] | outcome [7] | Potency [8] | outcome [9] | outcome [10]

O=C(O)CSCC(=O)NC1CCSC1=O (stereo not drawn)
inactive: outcome [1] | outcome [2] | outcome [3] | outcome [4] | outcome [5] | outcome [6] | outcome [7] | Potency [8] | outcome [9] | outcome [10]

CN(C)CCCO[C@@H]1[C@H]2OC(C)(C)O[C@H]2O[C@@H]1C(O)CO (stereo partly drawn)
inactive: outcome [1] | outcome [2] | outcome [3] | outcome [4] | outcome [5] | outcome [6] | outcome [7] | Potency [8] | outcome [9] | outcome [10]

CC(C)(C)NC[C@H](O)COc1cccc2c1CCCC2=O
inactive: outcome [1] | outcome [2] | outcome [3] | outcome [4] | outcome [5] | outcome [6] | outcome [7] | Potency [8] | outcome [9] | outcome [10]

CC1OCCC1=O (stereo not drawn)
inactive: outcome [1] | outcome [2] | outcome [3] | outcome [4] | outcome [5] | outcome [6] | outcome [7] | Potency [8] | outcome [9] | outcome [10]

CSc1cnccn1
inactive: outcome [1] | outcome [2] | outcome [3] | outcome [4] | outcome [5] | outcome [6] | outcome [7] | Potency [8] | outcome [9] | outcome [10]

C/C(CC(C)C)=N\O
inactive: outcome [1] | outcome [2] | outcome [3] | outcome [4] | outcome [5] | outcome [6] | outcome [7] | Potency [8] | outcome [9] | outcome [10]

O=C(Cn1ccnc1[N+](=O)[O-])NCc1ccccc1
inactive: outcome [1] | outcome [2] | outcome [3] | outcome [4] | outcome [5] | outcome [6] | outcome [7] | Potency [8] | outcome [9] | outcome [10]

O=NN(CCCl)C(=O)NC1CCCCC1
inactive: outcome [1] | outcome [2] | outcome [3] | outcome [4] | outcome [5] | outcome [6] | outcome [7] | Potency [8] | outcome [9] | outcome [10]

CCCCCC(C)O (stereo not drawn)
inactive: outcome [1] | outcome [2] | outcome [3] | outcome [4] | outcome [5] | outcome [6] | outcome [7] | Potency [8] | outcome [9] | outcome [10]

C/C(=C1\CCOC(=O)S1)N(C=O)Cc1cnc(C)nc1N
inactive: outcome [1] | outcome [2] | outcome [3] | outcome [4] | outcome [5] | outcome [6] | outcome [7] | Potency [8] | outcome [9] | outcome [10]

O=Cc1cc2ccccc2o1
inactive: outcome [1] | outcome [2] | outcome [3] | outcome [4] | outcome [5] | outcome [6] | outcome [7] | Potency [8] | outcome [9]

CCC(C)C(=O)OCCc1ccccc1 (stereo not drawn)
inactive: outcome [1] | outcome [2] | outcome [3] | outcome [4] | outcome [5] | outcome [6] | outcome [7] | Potency [8] | outcome [9] | outcome [10]

Cc1c(C(=O)c2c[nH]n(C)c2=O)ccc(S(C)(=O)=O)c1C1=NOCC1
inactive: outcome [1] | outcome [2] | outcome [3] | outcome [4] | outcome [5] | outcome [6] | outcome [7] | Potency [8] | outcome [9] | outcome [10]

CO[C@@]1(NC(=O)Cc2cccs2)C(=O)N2C(C(=O)O)=C(COC(N)=O)CS[C@@H]21
inactive: outcome [1] | outcome [2] | outcome [3] | outcome [4] | outcome [5] | outcome [6] | outcome [7] | Potency [8] | outcome [9] | outcome [10]

CCOC(CN1CCN(CC(C)C(=O)c2ccccc2)CC1)c1ccccc1 (stereo not drawn)
inactive: viability change, negative = cytotoxic [1] -0.107% [at 15.8 µM] | activity change, negative = cytotoxicity [2] -11.2% [at 15.8 µM] | activation [3] -2.36% [at 15.8 µM] | activity, negative = inhibition [4] -3.1% [at 10.5 µM] | activation [5] 0.148% [at 11.8 µM] | activity change, negative = cytotoxicity [6] -0.628% [at 19 µM] | caspase activation [7] 0.292% [at 19 µM] | activity change, negative = cytotoxicity [8] 0.23% [at 19 µM] | caspase-3/7 activation [9] 0.336% [at 19 µM] | activity change, negative = cytotoxicity [10] -1.17% [at 19 µM]

COC(=O)/C=C\C(=O)O
inactive: outcome [1] | outcome [2] | outcome [3] | outcome [4] | outcome [5] | outcome [6] | outcome [7] | Potency [8] | outcome [9] | outcome [10]

Fc1ccccc1
inactive: outcome [1] | outcome [2] | outcome [3] | outcome [4] | outcome [5] | outcome [6] | outcome [7] | Potency [8] | outcome [9] | outcome [10]

CC(C)=CCC/C(C)=C/COC=O
inactive: outcome [1] | outcome [2] | outcome [3] | outcome [4] | outcome [5] | outcome [6] | outcome [7] | Potency [8] | outcome [9] | outcome [10]

c1ccc(B(c2ccccc2)c2ccccc2)cc1
inactive: outcome [1] | outcome [2] | outcome [3] | outcome [4] | outcome [5] | outcome [6] | outcome [7] | Potency [8] | outcome [9]

O=C[O][Al]([O]C=O)[O]C=O
inactive: outcome [1] | outcome [2] | outcome [3] | outcome [4] | outcome [5] | outcome [6] | outcome [7] | Potency [8] | outcome [9] | outcome [10]
